From PubChem
KCNQ2 inh: inhibitors of rat KCNQ2 potassium channel; CHO-K1 KCNQ2, FluxOR thallium flux, 20 min; stronger effect = lower value; O88943; 1.1% of 310,000 active; B-score at 10 µM;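 active means fluorescence ratio B-score at most minus 3 library SDs, with starting brightness B-score within 2 library SDs, cut at about -5.5 in these data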
KCNQ2 pot: enhances the rat KCNQ2 potassium channel. 0.54% of 310,000 active. O88943. B-score at 10 µM. CHO-K1 KCNQ2, FluxOR thallium flux fluorescence; stronger effect = higher value;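 active means fluorescence ratio B-score at least 3 SD of library B-scores, with initial fluorescence B-score within 3 of them, cut at about 5.3 in these data; same plate scores as AID 2156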;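 further: B-score of peak minus minimum over baseline fluorescence ratio after K+ and Tl+ stimulus; positive B-score means potentiation of KCNQ2 with more thallium influx and brighter signal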
KCNQ2 inh conf: rat KCNQ2 channel inhibition, confirmatory screen; shares compounds with KCNQ2 inh; AID 493025; activity change, negative = inhibition, % at 10 µM; 57% of 1,000 active; KCNQ2-expressing cells, thallium flux; stronger effect = lower value;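 further: 0% = vehicle wells and values are ratio percent relative to vehicle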
KCNQ1 spec: human KCNQ1 activity in KCNQ2 inhibitor specificity screen. shares compounds with KCNQ2 inh. KCNQ1-expressing cells, FluxOR thallium flux fluorescence; stronger effect = lower value. activity change, negative = inhibition, % at 10 µM. 15% of 1,000 active;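 active means activity change at least 3 SD of negative controls below their mean in both duplicate wells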;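 further: CHO cells stably transfected with KCNQ1 and depolarized by potassium stimulus; peak minus minimum fluorescence over baseline after thallium addition; 0% = vehicle negative control and -100% = blank without thallium stimulus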
Target sequence (P51787 whole entry, looked up): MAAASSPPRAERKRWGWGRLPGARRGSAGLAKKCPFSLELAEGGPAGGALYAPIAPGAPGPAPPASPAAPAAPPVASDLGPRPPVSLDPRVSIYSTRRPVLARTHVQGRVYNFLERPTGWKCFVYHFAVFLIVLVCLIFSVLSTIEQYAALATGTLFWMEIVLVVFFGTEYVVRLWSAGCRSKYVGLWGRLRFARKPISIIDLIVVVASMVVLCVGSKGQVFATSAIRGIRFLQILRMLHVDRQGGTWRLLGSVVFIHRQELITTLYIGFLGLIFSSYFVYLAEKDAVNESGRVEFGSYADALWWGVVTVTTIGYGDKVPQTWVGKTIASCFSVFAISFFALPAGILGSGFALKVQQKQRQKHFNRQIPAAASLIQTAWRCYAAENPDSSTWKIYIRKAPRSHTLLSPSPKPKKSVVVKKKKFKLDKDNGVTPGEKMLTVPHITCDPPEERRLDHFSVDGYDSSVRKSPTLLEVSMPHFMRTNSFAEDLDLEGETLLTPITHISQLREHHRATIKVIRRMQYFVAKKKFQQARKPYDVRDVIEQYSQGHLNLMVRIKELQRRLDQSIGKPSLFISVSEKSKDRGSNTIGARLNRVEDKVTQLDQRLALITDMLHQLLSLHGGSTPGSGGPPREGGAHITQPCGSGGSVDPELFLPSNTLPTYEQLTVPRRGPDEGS
CHO parental ctr: counter-screen for KCNQ2 inhibitors: effect in parental CHO cells | thallium flux counter-screen; stronger effect = lower value | activity change, % at 10 µM | shares compounds with KCNQ2 inh | AID 493029 | 14% of 1,000 active;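 further: 0% = vehicle negative controls with stimulus buffer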
KCNQ2 inh confirm: confirmation of rat KCNQ2 potassium channel inhibitors | AID 588531 | KCNQ2-expressing cells, automated patch clamp current | 49% of 550 active | shares compounds with KCNQ2 inh | calls only at 10 µM
Active calls of the source: *. This is a sample that favours compounds with a hit; in the whole collection about 1.6% have one here. Unless noted, how the calls were made is not given here.

Cc1ccc(C2(CCNCc3ccco3)CCOC(C(C)C)C2)cc1 (configuration not stated) was read as KCNQ2 inh inactive.
CC(NC(=O)COc1ccccc1-c1ccccc1)c1ccccc1 (configuration not stated) was read as KCNQ2 inh -6.9*, KCNQ2 pot -6.9, KCNQ2 inh conf -34%*, KCNQ1 spec -30%*, CHO parental ctr -24%* and KCNQ2 inh confirm active.
For Cc1ccc(CNS(=O)(=O)c2ccc(C(C)(C)C)cc2)n1C the results were KCNQ2 inh -7.1*, KCNQ2 pot -7.1, KCNQ1 spec inactive, CHO parental ctr inactive and KCNQ2 inh confirm active.
For COc1ccccc1NC(=O)c1cc(-c2cc(OC)c(OC)c(OC)c2)nc2ccccc12 the results were KCNQ2 inh -8.9*, KCNQ2 pot -8.9, KCNQ2 inh conf inactive, KCNQ1 spec inactive and CHO parental ctr inactive.
Cc1cccc(C)c1OCC(=O)Nc1cccc(-c2nnc(-c3ccccc3)o2)c1 was read as KCNQ2 inh -9.5*, KCNQ2 pot -9.5, KCNQ2 inh conf -28%*, KCNQ1 spec inactive, CHO parental ctr inactive and KCNQ2 inh confirm inactive.
`COc1cc(-c2cc(C(=O)Nc3ccccc3N3CCOCC3)c3ccccc3n2)cc(OC)c1OC` gave KCNQ2 inh -7.8*, KCNQ2 pot -7.8, KCNQ2 inh conf -31%*, KCNQ1 spec inactive, CHO parental ctr inactive and KCNQ2 inh confirm active.
C=CCC1(CC=C)CCCN1C(=O)C1CCC(=O)N(CCc2ccc(Cl)cc2)C1 (configuration not stated) was read as KCNQ2 inh -8.2*, KCNQ2 pot -8.2, KCNQ2 inh conf -29%*, KCNQ1 spec inactive, CHO parental ctr inactive and KCNQ2 inh confirm active.
O=C(Nc1nc2c(ccc3ccccc32)s1)c1cc([N+](=O)[O-])ccc1N1CCOCC1 was read as KCNQ2 inh -9.6*, KCNQ2 pot -9.6, KCNQ2 inh conf -25%*, KCNQ1 spec inactive, CHO parental ctr inactive and KCNQ2 inh confirm inactive.
For O=S(=O)(NCc1ccccc1)c1ccc(Br)s1 the results were KCNQ2 inh inactive.
For CCc1cccc2c(SC(C)C(=O)NCC3CCCO3)nc(-c3ccccc3)nc12 (configuration not stated) the results were KCNQ2 inh inactive.
Cc1ccc(OCCOCCn2cnc3ccccc3c2=O)cc1C was read as KCNQ2 inh inactive.
`Cc1cc(-n2c(C)cc(C(=O)CCl)c2C)no1` gave KCNQ2 inh inactive and KCNQ2 pot 0.13.
Fc1cccc(NCCc2c[nH]c3ccccc23)n1 was read as KCNQ2 inh inactive and KCNQ2 pot 1.1.
`CC(C)C(c1nnnn1Cc1ccccc1)N(Cc1ccco1)Cc1cccs1` (configuration not stated) gave KCNQ2 inh -9*, KCNQ2 pot -9, KCNQ2 inh conf -44%*, KCNQ1 spec -45%*, CHO parental ctr -41%* and KCNQ2 inh confirm inactive.
`CCc1ccc(S(=O)(=O)N/N=C(/C)c2ccncc2)cc1` gave KCNQ2 inh inactive.
`NC(=O)c1ccccc1N/C=C/C(=O)c1ccc(Cl)cc1` gave KCNQ2 inh inactive and KCNQ2 pot 1.3.
Screening Cc1ccccc1Sc1c(C#N)c(-c2ccccc2)nn1C returned KCNQ2 inh -10*, KCNQ2 pot -10, KCNQ2 inh conf -36%*, KCNQ1 spec -36%*, CHO parental ctr -32%* and KCNQ2 inh confirm inactive.
COc1cc(-c2cn(S(=O)(=O)c3cccc4nsnc34)nc2N)cc(OC)c1OC was read as KCNQ2 inh inactive and KCNQ2 pot 1.6.
`O=C(CNS(=O)(=O)c1c(Cl)cccc1Cl)OCC(=O)c1ccc[nH]1` gave KCNQ2 inh inactive.
Screening CN(Cc1ccccc1)C(=O)CSc1nc2ccccc2c(=O)n1Cc1ccco1 returned KCNQ2 inh inactive.
For O=C(N/C(=C\c1ccco1)C(=O)N1CCOCC1)c1ccc([N+](=O)[O-])cc1 the results were KCNQ2 inh inactive and KCNQ2 pot 0.26.
O=C(OCC(=O)N(C1CCCCC1)C1CCCCC1)c1ccc(O)cc1 was read as KCNQ2 inh inactive and KCNQ2 pot 0.71.
O=C(O)CCCNC(=O)OCc1ccccc1 was read as KCNQ2 inh inactive.
For O=C(COC(=O)c1ccc(=O)[nH]c1)Nc1cccc(S(=O)(=O)N2CCOCC2)c1 the results were KCNQ2 inh inactive.
Screening O=C(c1cccc(COc2ccc(Cl)cc2Cl)c1)N1CCN(c2ccccn2)CC1 returned KCNQ2 inh inactive.
COC(=O)C1=C(C)NC(C)=C(C(=O)OC)C1C(=O)OCCN1C(=O)c2ccccc2C1=O was read as KCNQ2 inh inactive.
For CCN(CC)CCNC(=O)c1ccc(NC(=O)c2cn(-c3ccccc3)nc2-c2cccs2)cc1 the results were KCNQ2 inh -12*, KCNQ2 pot -12, KCNQ2 inh conf -42%*, KCNQ1 spec -50%*, CHO parental ctr -37%* and KCNQ2 inh confirm active.
Screening c1ccc(C(NCCNC(c2ccccc2)c2ccccc2)c2ccccc2)cc1 returned KCNQ2 inh -7.2*, KCNQ2 pot -7.2, KCNQ2 inh conf -28%*, KCNQ1 spec inactive, CHO parental ctr inactive and KCNQ2 inh confirm inactive.
O=C(CC(=O)N/N=C/c1ccccc1O)NCc1cccnc1 was read as KCNQ2 inh inactive.
For CC(=O)NCCn1c(SCC(=O)OCc2ccccc2)nc2ccccc2c1=O the results were KCNQ2 inh inactive and KCNQ2 pot 0.88.
`O=C(NCCO)C(=O)c1c(-c2ccc(Cl)cc2)cc2ccccn12` gave KCNQ2 inh inactive.
COc1cc(CNCCc2c[nH]c3ccccc23)ccc1OCc1ccc(F)cc1 was read as KCNQ2 inh -7.2* and KCNQ2 pot -7.2.
For CCOC(=O)N1CCN(C(=O)C2CCN(S(=O)(=O)c3cc(OC)ccc3OC)CC2)CC1 the results were KCNQ2 inh inactive.
For COc1cc(C2C(C#N)=C(N)Oc3c2c(-c2ccccc2)nn3-c2ccccc2)cc(OC)c1OC (configuration not stated) the results were KCNQ2 inh inactive and KCNQ2 pot 0.87.
For Cc1cccc(Oc2ccc(N)cc2)c1 the results were KCNQ2 inh inactive.
Screening COc1ccccc1N1CCN(Cc2cc3c(cc2[N+](=O)[O-])OCO3)CC1 returned KCNQ2 inh inactive and KCNQ2 pot 0.91.
Screening O=C(O)c1cc(Cl)c(Cl)cc1C(=O)N(Cc1ccccc1)Cc1ccccc1 returned KCNQ2 inh -7.5*, KCNQ2 pot -7.5, KCNQ2 inh conf -30%*, KCNQ1 spec inactive, CHO parental ctr inactive and KCNQ2 inh confirm active.
Screening NC(=O)c1oc2ccccc2c1NC(=O)c1ccccc1 returned KCNQ2 inh inactive.
